RE007 growth inh: less growth of the S. pombe RE007 Vpr strain; S. pombe RE007 Vpr strain, BacTiter-Glo ATP luminescence, 24 h; Potency, µM (doses to about 92.2 µM), inactives show top-dose activity change, negative = less growth, usual class: inhibitors; 0.21% of 360,000 active; active means well fitted falling curve with a large enough effect; inconclusive means small, poorly fitted or top-dose-only effect; inactive means no such curve, though single readings can be large or run the other way; further: potency means the concentration at half of the fitted maximal effect; on the % scale 0 is the no-effect control and ±100 the full control effect; nearly all actives have a fitted effect of over 50% in size
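Fission yeast strain RE007, carrying one chromosomally integrated HIV-1 vpr copy, was seeded at OD 0.01 in PMG+AL medium with 23 nL pinned compound. After 24 h at 30 °C and 99% humidity, viability was read by BacTiter-Glo luminescence.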
Shiga toxin inh: blocks Shiga toxin action in Vero cells; Vero cells, Shiga toxin protein synthesis inhibition reporter; inhibition, % at 38.7 µM; 9.2% of 290,000 active; in the data active means inhibition mostly above about 28%, no sharp cut-off; inactive means mostly below about 43%; further: 0% is about no effect
Tb PYK inh: blocks Trypanosoma brucei pyruvate kinase; 0.12% of 410,000 active; TbPYK enzyme, Kinase-Glo Plus ATP luminescence, 45 min; Potency, µM (titrated, usually from 76.8 µM), inactives show at the highest dose activity, negative = inhibition, actives largely listed as inhibitors; Q57TT1; AID 624173; further: potency means the concentration at half of the fitted maximal effect; on the % scale 0 is the no-effect control and ±100 the full control effect; nearly all actives have a fitted effect of over 50% in size
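Quantitative HTS: titrated library compounds versus trypanosomal pyruvate kinase in TEA buffer (pH 7.2) containing KCl, MgCl2, BSA and Tween-20. Reactions were initiated with ADP, 130 uM final. Kinase-Glo Plus luminescence was read after 45 min at RT.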
CHX counter-1: counter-screen for Shiga toxin inhibitors: cycloheximide protein synthesis inhibition; 12% of 300,000 active; cell reporter, cycloheximide protein synthesis inhibition counterscreen; max response, %; in the data active means max response mostly above about 13%, no sharp cut-off; inactive means mostly below about 14%; further: read at 38.3 µM for the half of the compounds with a filed dose; 0% is about no effect
Giardia FBPA inh: blocks Giardia fructose-bisphosphate aldolase activity. A8B2U2. purified Giardia FBPA. Potency, µM (titrated, usually from 59.6 µM), inactives show at the highest dose activity, negative = inhibition, actives largely listed as inhibitors. 0.71% of 290,000 active; further: potency means the concentration at half of the fitted maximal effect; on the % scale 0 is the no-effect control and ±100 the full control effect; nearly all actives have a fitted effect of over 55% in size
Target sequence (A8B2U2 whole entry, looked up): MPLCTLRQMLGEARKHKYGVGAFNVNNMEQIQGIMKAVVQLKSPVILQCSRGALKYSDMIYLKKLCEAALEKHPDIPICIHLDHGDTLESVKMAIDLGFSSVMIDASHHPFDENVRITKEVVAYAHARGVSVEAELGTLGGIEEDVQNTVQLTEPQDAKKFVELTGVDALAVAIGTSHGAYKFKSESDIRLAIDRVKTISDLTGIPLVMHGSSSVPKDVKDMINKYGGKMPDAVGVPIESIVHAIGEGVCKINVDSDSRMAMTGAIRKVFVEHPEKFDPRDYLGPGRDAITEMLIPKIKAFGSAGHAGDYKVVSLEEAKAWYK
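40 nM FBPA preincubated 10 min at RT with compound (up to 57.5 uM final), then substrate plus GAPDH/TPI/NAD/arsenate coupling and diaphorase/resazurin added. Fluorescence read after 20 min at RT, 525/598 nm.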
LmPK inhibitor: blocks Leishmania mexicana pyruvate kinase activity. 0.37% of 290,000 active. AID 1721. Potency, µM (highest dose often 57.5 µM), for the others: top-dose activity change, negative = inhibition, actives largely listed as inhibitors. purified LmPK, Kinase-Glo ATP luminescence, 1 h. Q27686; further: potency means the concentration at half of the fitted maximal effect; on the % scale 0 is the no-effect control and ±100 the full control effect
Target sequence (Q27686 whole entry, looked up): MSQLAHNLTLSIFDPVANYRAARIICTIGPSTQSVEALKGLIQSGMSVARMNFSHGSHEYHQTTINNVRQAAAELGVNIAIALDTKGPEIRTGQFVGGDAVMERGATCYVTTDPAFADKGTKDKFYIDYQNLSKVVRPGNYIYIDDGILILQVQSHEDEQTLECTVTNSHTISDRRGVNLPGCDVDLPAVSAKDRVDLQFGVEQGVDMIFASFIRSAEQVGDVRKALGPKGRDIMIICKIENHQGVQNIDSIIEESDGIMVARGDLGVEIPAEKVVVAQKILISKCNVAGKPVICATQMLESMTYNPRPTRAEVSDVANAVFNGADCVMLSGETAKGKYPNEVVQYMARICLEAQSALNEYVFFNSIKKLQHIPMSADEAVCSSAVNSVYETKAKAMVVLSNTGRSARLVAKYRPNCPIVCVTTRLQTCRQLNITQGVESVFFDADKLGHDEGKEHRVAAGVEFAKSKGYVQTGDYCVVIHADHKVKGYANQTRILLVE
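qHTS format; LmPK 0.1 nM; substrates PEP 0.5 mM and ADP 0.1 mM. One-hour room-temperature incubation, then coupled luciferase luminescence; 0.5 nM enzyme wells mark activation.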
CHX counter-2: affects protein synthesis reporter in cycloheximide counter-screen | shares compounds with Shiga toxin inh | Cycloheximide counterscreen, protein synthesis reporter, Shiga toxin assay | Potency, µM (series often up to 38.3 µM), inactives show at the highest dose activity (activation), usual class: activators | 3% of 510 active; calls by dose curve; further: potency means the concentration at half of the fitted maximal effect; 0% is about no effect
Active calls of the source: *; ? = inconclusive; . = no result shown. The sample as a whole holds a higher share of hits than the screen did. Unless noted, the call rests on the fitted dose curve; in most records, active means well fitted curve in the direction sought with a large enough effect; inconclusive means small, poorly fitted or top-dose-only effect, or another doubt; inactive means no such curve, though single readings can be large; an effect the other way counts as inactive or inconclusive.

SMILES	RE007 growth inh	Shiga toxin inh	Tb PYK inh	CHX counter-1	Giardia FBPA inh	LmPK inhibitor	CHX counter-2
Cc1cccc(C)c1NC(=O)CSc1ncc2c(n1)-c1ccc(Cl)cc1N(Cc1ccccc1)S2(=O)=O	.	.	6.8%	.	.	.	.
CC(/C=N/NC(=O)c1cc(C(C)C)[nH]n1)=C\c1ccccc1	-3.8%	17.7	1.8%	-1.3	5.7%	0.4%	.
O=c1c2ccccc2nc(SCc2cn3ccsc3n2)n1-c1ccc(F)cc1	20.2%	1.6	-8.9%	0.6	5.1%	7.4%	.
CCOc1ccc2nc(SCC(=O)NC3CCCCC3)[nH]c2c1	12.0%	43.8*	-8.1%	-3.4	-8.3%	0.0%	-1.2%
COc1ccccc1CNc1nc2ccccc2n1CCN1CCCCC1	-9.4%	66.2*	-4.9%	10.3	1.4%	5.1%	-4.3%
Cc1cc2c(=O)n(Cc3ccco3)c(SCC(=O)NCc3ccco3)nc2s1	-0.9%	1.3	?	-2.2	1.0%	5.2%	.
CC1(C)C(=O)Nc2ccccc2N1C(=O)COC(=O)COc1ccc(C#N)cc1	-4.1%	4.4	-4.1%	0.7	.	3.2%	.
Cc1ccc(C)c(CSc2nc3c([nH]c4ccccc43)c(=O)n2C)c1	.	.	1.2%	.	.	.	.
COc1ccc(NC(=O)c2ccccc2-c2ccccc2)cc1	2.9%	17.8	1.0%	-7.1	-0.8%	5.0%	.
Cc1ccc(S(=O)(=O)NCc2cn3ccccc3n2)c(C)c1	-6.5%	-8.4	0.2%	2.3	.	-11.7%	.
Cc1nc(NC(=O)COc2ccc(Cl)cc2)sc1C(=O)N(C)C	.	-17.8	.	-1.0	-0.1%	0.0%	.
COC(=O)c1sc(NC(=O)COc2cccc(C)c2)nc1C	2.7%	28.0*	-3.5%	-2.0	-1.0%	-0.1%	1.4%
c1ccc2[nH]c(CN3CCOCC3)nc2c1	0.2%	-9.7	0.2%	5.8	-5.7%	1.9%	.
C#CCOc1ccc(/C=C2/C(=O)ON=C2C)cc1Br	-8.6%	17.9	-28.2%	10.7	-21.9%	-2.3%	.
Cc1oc2c(c1C(=O)Nc1ccccc1Br)C1=NCCN1C=N2	.	.	2.2%	.	.	.	.
CCN1C(=O)c2ccc(C(=O)Nc3ccc(O)cc3C)cc2C1=O	10.1%	-18.5	-11.5%	6.0	3.9%	-0.2%	.
CNC(=O)CSc1nnc(-c2cc(C)cc(C)c2)o1	4.1%	26.9*	1.2%	0.5	4.5%	-0.1%	1.3%
CCC1CN(C(=O)N2CCC(C(=O)NCc3cccc(C)c3)CC2)c2ccccc2O1 (stereo unspecified)	.	.	1.1%	.	.	.	.
C=CCn1c(=S)[nH]c2cc(-c3ccccc3)sc2c1=O	5.2%	38.8*	-1.7%	-0.3	-12.9%	-0.1%	?
O=C(CN1C(=O)CN=C(c2ccccc2)c2ccccc21)NCc1ccco1	11.9%	43.7*	-2.4%	6.7	22.2%	13.1%	-2.0%
Cc1ccsc1C(=O)N1CCc2ccccc2C1	?	36.5*	3.8%	14.6	.	4.1%	?
CN1CCN(C(=S)NC(=O)/C=C/c2ccccc2)CC1	0.0%	32.6	5.2%	18.8	-8.6%	-3.1%	.
Cc1cc(N2CCCCCC2)nc(-c2ccccc2O)n1	-5.9%	58.8*	2.7%	4.1	4.5%	-5.3%	1.8%
COc1c(C)cc(C(=O)C2CCCN(C(=O)c3ccc4[nH]ccc4c3)C2)cc1C (stereo unspecified)	-20.5%	-1.5	-26.1%	4.5	-3.4%	1.5%	.
Cc1nc(-c2cccc(C(F)(F)F)c2)sc1C(=O)O	7.7%	58.0*	1.7%	10.7	18.7%	-0.4%	4.6%
SMILES	RE007 growth inh	Shiga toxin inh	Tb PYK inh	CHX counter-1	Giardia FBPA inh	LmPK inhibitor	CHX counter-2
CSc1nc2cc3c(cc2n1C(=O)c1ccc(C)cc1)OCCO3	-3.0%	80.0*	0.9%	7.4	6.1%	2.0%	?
COc1ccc(Cl)cc1NC(=O)Cn1ncc2c3ccccc3n(Cc3ccccc3)c2c1=O	.	.	1.7%	.	.	.	.
O=C(COc1ncnc2ccccc12)NCCC1=CCCCC1	-3.1%	40.6*	-11.7%	1.4	-1.4%	-3.3%	-2.0%
COc1ccccc1NS(=O)(=O)c1cccc(C(=O)NCC2(N3CCCCC3)CCCCC2)c1	3.4%	.	-4.6%	.	.	.	.
COc1ccc(/C(N)=N/OC(=O)CN(C)S(=O)(=O)c2ccccc2)cc1	2.9%	40.9	-10.1%	14.2	-3.7%	-0.5%	.
Cc1cccc(NC(=S)NCc2cccs2)c1	0.4%	10.3	-2.6%	8.1	-1.5%	1.7%	.
Cc1ccc(NC(=S)c2nc3ccccc3s2)cc1	-5.5%	72.5*	14.1%	19.8	.	-5.8%	0.711µM*
O=C(Nc1ccc2oc(-c3ccccc3)nc2c1)c1ccc2c(c1)OCCO2	-0.9%	42.9*	17.1%	14.7	-11.3%	-0.6%	?
O=c1[nH]c(=O)n(Cc2ccco2)c2c1C(C(F)(F)F)(C(F)(F)F)N=C(c1ccc(F)cc1)N2	-1.7%	66.5*	-0.3%	4.9	11.1%	3.5%	-1.0%
CC(Nc1ccc(Br)cc1)C(=O)N/N=C/c1ccccc1OCc1ccccc1 (stereo unspecified)	-1.3%	-6.4	0.3%	-5.2	-9.0%	-0.9%	.
Cc1ccc(NC(=O)c2cc(S(=O)(=O)N3CCCCC3)ccc2N2CCOCC2)cc1F	0.7%	31.3*	2.4%	1.3	13.9%	6.0%	-1.0%
CCOC(=O)c1c(C)[nH]c(C2=NNC(=NC3CC3)SC2)c1C	-15.1%	32.0*	7.94µM*	10.4	-8.5%	-22.4%	0.0504µM*
CCC(=O)Nc1sc2c(c1C#N)CCC2	-9.3%	28.8	-15.3%	5.6	1.0%	7.9%	.
COc1cccc(NC(=O)c2ccccc2-c2nc(-c3ccc(F)cc3)no2)c1	10.9%	22.0	2.9%	8.0	-3.7%	0.1%	.
COc1ccc(Cn2ncc3c4sc(C)cc4n(C)c3c2=O)cc1	.	19.6	.	-1.9	.	.	.
O=C(Nc1ccc(C(=O)N2CCCCC2)cc1)c1ccccc1Br	-3.1%	.	2.1%	.	.	.	.
Cc1noc(C)c1S(=O)(=O)Nc1cccc(CO)c1	-10.4%	45.4*	3.7%	0.3	.	-0.6%	-1.1%
Cc1nn(-c2ccc(Cl)cc2)c(N)c1C(O)(CSc1nccn1C)C(F)(F)F (stereo unspecified)	-0.7%	68.7*	-10.3%	13.5	0.8%	-1.0%	0.2%
O=C(Cn1ncc2c(=O)oc3ccccc3c21)N(Cc1ccco1)C1CCCCC1	1.6%	47.6*	4.3%	1.0	-1.3%	5.9%	-2.4%
CCC(Nc1ncnc2ccc(-c3c(C)noc3C)cc12)c1ccccc1 (stereo unspecified)	.	3.0	.	11.4	-0.1%	.	.

Source: PubChem (National Center for Advancing Translational Sciences (NCATS))
